Hits are enriched below; roughly 3.5% of the tested compounds scored in any of these assays.
Mtb UGM inh = M. tuberculosis UGM enzyme inhibitors, primary screen, biochemical, fluorescence polarization, single point. actives 0.06% (n = 320,000). purified UGM, fluorescence polarization probe displacement. inhibition, % at 10 µM. AID 504406, 2011; in the data active = inhibition above about 10%, passing the limit was not always enough
Target sequence (P9WIQ1 whole entry, looked up): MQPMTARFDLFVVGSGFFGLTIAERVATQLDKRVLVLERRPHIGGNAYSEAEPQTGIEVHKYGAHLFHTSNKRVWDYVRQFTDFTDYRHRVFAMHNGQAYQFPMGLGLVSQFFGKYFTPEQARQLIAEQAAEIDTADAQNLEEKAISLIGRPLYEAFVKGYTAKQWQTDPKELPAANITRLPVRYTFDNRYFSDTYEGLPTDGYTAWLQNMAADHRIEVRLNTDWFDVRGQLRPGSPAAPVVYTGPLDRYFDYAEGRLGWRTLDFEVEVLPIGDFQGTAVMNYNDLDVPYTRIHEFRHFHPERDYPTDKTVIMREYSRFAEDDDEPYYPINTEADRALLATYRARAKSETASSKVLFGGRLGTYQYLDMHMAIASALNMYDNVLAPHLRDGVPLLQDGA
FBA Mtb inh = Mtb FBA enzyme inhibitors, primary screen, biochemical, fluorescence, strain H37Rv | Fructose-bisphosphate aldolase (Mycobacterium tuberculosis (strain ATCC 25618 / H37Rv)), … | purified M. tuberculosis FBA, fluorescence read-out | inhibition, % at 1 µM | actives 2.3% (n = 360,000) | AID 588726, 2011
GDH-TPI counter-1 = GDH-TPI coupling enzyme inhibitors, primary screen, artefact control for M. tuberculosis FBA inhibitor project, biochemical, absorbance, full deck | GDH-TPI coupled enzyme counterscreen, NADH absorbance | inhibition, % at 4.8 µM | actives 1.2% (n = 360,000); in the data active = inhibition above about 30%
Rv3671c inh = Rv3671c serine protease inhibitors, primary screen, biochemical, fluorescence polarization, M. tuberculosis H37Rv | inhibition, % at 5.96 µM | AID 2606, 2010 | P9WHR9 | actives 0.048% (n = 320,000); in the data active = inhibition above about 38%;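 note: extracellular domain of Rv3671c used as enzyme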
Mtb FBA confirm = M. tuberculosis aldolase blockers, biochemical, fluorescence, strain H37Rv, confirmation. inhibition, % at 1 µM. purified M. tuberculosis FBA, fluorescence read-out. AID 651616, 2012. shares compounds with FBA Mtb inh. actives 78% (n = 5,600)
GDH-TPI counter-2 = GDH-TPI coupling enzyme inhibitors, artefact control for M. tuberculosis FBA inhibitor project, biochemical, fluorescence, high throughput; GDH-TPI coupled enzyme counterscreen; shares compounds with FBA Mtb inh; actives 81% (n = 5,600); AID 652141, 2013; inhibition, % at 1 µM; in the data active = inhibition above about 10%
GDH-TPI DR = GDH-TPI coupling enzyme inhibitors, dose response, artefact control for M. tuberculosis FBA inhibitor project, biochemical, fluorescence, IC50; AID 652145, 2013; actives 79% (n = 170); GDH-TPI coupled enzyme assay, artifact counterscreen; shares compounds with FBA Mtb inh; IC50, µM; call rule not given here
Hits are given with their value; n = inactive; x = no result given; + = active, no number. Cut-off read from the data, not from the text of the source, unless noted: active = inhibition above about 27%; inactive = the rest.

SMILES	Mtb UGM inh	FBA Mtb inh	GDH-TPI counter-1	Rv3671c inh	Mtb FBA confirm	GDH-TPI counter-2	others
CC(C)n1c(=O)c2ccccc2n1Cc1cn(-c2ccc(Cl)cc2)nn1	x	56	x	x	35	30
CSc1nc2nccc(-c3ccc(Cl)cc3)n2n1	n	n	n	n	x	x
C=CCOc1ccc2c(OC)c3ccoc3nc2c1OC	n	86.7	n	n	39.5	28.0
S=c1[nH]nc(-c2c[nH]c3ccccc23)o1	n	50	n	n	n	n
Cc1ccc2nc(NCC(=O)O)nc(-c3ccccc3)c2c1	n	30	n	n	54	46
CCOC(=O)c1cnc2c(-c3ccc(F)cc3)cnn2c1C(F)(F)F	x	74	n	x	n	n
COc1cc(C)ccc1OCCOCCOc1cc(C)c(C)cc1Br	n	n	n	n	x	x
CCC(C)(C)n1nnnc1C(c1cc2cc3c(cc2[nH]c1=O)OCO3)N1CCN(C)CC1 (stereo unspecified)	n	59	n	n	32	28
CC(C)CNC(=O)C(=O)NCCC1CCCCN1S(=O)(=O)c1cccs1 (stereo unspecified)	n	n	n	n	x	x
Cc1ccc2c(c1)CCCN2S(=O)(=O)c1cccc(C(=O)Nc2ccccc2C(=O)O)c1	n	n	n	n	x	x
Cc1cccn2c(=O)c3cc(C(=O)NC4CCCC4)c(=N)n(CCc4ccccc4)c3nc12	n	63	n	n	119	78
COc1cc2c(cc1OC)-c1cc(NC3CCCCCCC3)nc(=O)n1CC2	n	n	n	n	x	x
Cc1ccc(NC(=O)Cn2c(=O)cnc3ccccc32)cc1S(=O)(=O)N1CCOCC1	n	n	n	n	x	x
O=C(N/N=C/c1ccccc1)c1ccc2c(c1)OCO2	n	n	n	n	x	x
COc1ccc(/C=C(/C(=O)c2cccs2)N2C=CC=CC2=C(C#N)C#N)cc1	x	n	n	x	x	x
COc1ccc(-c2nn(CCC#N)cc2C(=O)Nc2cccc(C(=O)O)c2)cc1OC	n	n	n	x	x	x
O=C(N/N=C\c1ccc[nH]1)c1cncc(Br)c1	n	n	n	n	x	x
Cc1cc(-c2nc3ccccc3o2)c2ccccc2n1	n	34	n	n	n	n	GDH-TPI DR=5.7
O=C(CSc1ccsc1[N+](=O)[O-])NCCc1ccc(Cl)cc1	n	n	n	n	x	x
O=C(CSc1ccc(Cl)cc1)NC(=O)c1ccccc1	n	n	n	n	x	x
CSc1ccc(C2NC(=O)c3ccccc3N2)cc1 (stereo unspecified)	n	48	n	n	n	16
CN(C)CCNC(=O)c1coc(=O)c(Br)c1	n	66	n	n	+	+
COc1ccc(OC)c(CCNC(=O)c2ccccc2NC(=O)C2=C(C)OCCS2)c1	n	n	n	n	x	x
N#Cc1nc(-c2ccccc2F)oc1NCCc1ccccn1	n	n	n	n	x	x
Cc1ccc(C(=O)NNc2c3ccccc3nc3ccccc23)cc1	n	36.1	n	n	96.9	103.2
SMILES	Mtb UGM inh	FBA Mtb inh	GDH-TPI counter-1	Rv3671c inh	Mtb FBA confirm	GDH-TPI counter-2	others
COc1ccc(-c2cc3nc(-c4ccccc4)cc(N4CCN(C(=O)c5ccoc5)CC4)n3n2)cc1	x	56	n	x	48	36
O=C(c1cc2ccccn2n1)N1CCN(c2cccc(C(F)(F)F)c2)CC1	n	n	n	n	x	x
CCOc1ccccc1NC(=O)CCC(=O)Nc1ccc2nc(N3CCN(C)CC3)cc(C)c2c1	n	30.9	n	n	130.4	121.7
Cc1ccc(NC(=O)c2ncn(CCCNCC(C)c3ccccc3)n2)cc1C (stereo unspecified)	x	n	n	x	x	x
O=C(CC[C@H]1O[C@@H](n2ccc(=O)[nH]c2=O)[C@H](O)[C@@H]1O)N[C@H](Cc1ccccc1)C(=O)NCc1cccs1	x	n	x	x	x	x
COc1ccc2cc3cc(C(=O)NCCc4ccc(OC)c(OC)c4)oc3nc2c1	n	30.5	45.4	n	54.2	45.9
CC(=O)/C(=N\Nc1ccc(C)cc1)Sc1nncn1C	n	n	n	n	x	x
CC(C)(C)OC(=O)C[C@H]1C/C=C\C[C@@H](CC(=O)N(CCO)Cc2ccccc2)C(=O)N2CCC[C@H]2COC1=O	n	n	n	n	x	x
COC(=O)C1=C(c2ccccc2OCc2ccccc2)C[C@@H]2CC[C@H]1N2C(=O)NCCOc1ccccc1Cl	n	46	n	n	179	122
Cc1ccc(S(=O)(=O)c2c(N)n(NC(=O)c3ccco3)c3nc4ccccc4nc23)cc1	n	35	n	n	n	n
COc1ccc(CC(=O)Nc2ccc(N(C)C)c3ccccc23)cc1	n	34	n	n	+	128
CCOC(=O)N1CCN(S(=O)(=O)N2CCCC(C(=O)NCCCN3CC(C)CC(C)C3)C2)CC1 (stereo unspecified)	n	n	n	n	x	x
Cc1oc2cc(O)ccc2c(=O)c1Oc1ccc2ccccc2c1	n	111	n	n	53	38
COc1ccc2cc3cc(C(=O)N4CCN(C5CCCCC5)CC4)oc3nc2c1	n	50.2	n	n	n	n	GDH-TPI DR=1.66
O=C(O)c1cc(S(=O)(=O)Nc2ccccc2C(=O)O)ccc1O	n	29	n	n	n	n	GDH-TPI DR=n
O=C(/C=C/c1cn(-c2ccccc2)nc1-c1ccc2c(c1)OCCO2)NCCO	n	n	n	n	x	x
Cc1ccc(NC(=O)CCc2nnc3ccc(N4CCC5(CC4)OCCO5)nn23)cc1F	n	n	n	n	x	x
CC1(C(=O)Nc2ccccc2)Cc2c(-c3ccc4c(c3)OCO4)ccnc2O1 (stereo unspecified)	x	47.5	n	x	n	n	GDH-TPI DR=4.48
O=c1[nH]c2cc3c(cc2cc1CN(CCCO)Cc1nnnn1Cc1ccc(F)cc1)OCO3	n	35.9	n	n	35.4	29.8
CC(C)c1cccc(-c2ccc3c(c2)S(=O)(=O)c2cccc(C(=O)NCc4ccco4)c2C3=O)c1	n	n	n	n	x	x
CCOC(=O)c1cc2c(=O)n3cccc(C)c3nc2n(Cc2ccco2)c1=NC(=O)c1cccnc1	x	106	n	x	31	35
CCC(C)n1c(/C=C/c2ccccc2)nc2ccccc21 (stereo unspecified)	n	33	n	n	53	32
Nc1nnc(CC(=O)N/N=C/c2ccc(-c3ccc(F)cc3)o2)s1	n	n	n	n	x	x
CCCCn1c(CCc2ccccc2)nc2cc3[nH]c(=O)c(C(C)C)nc3cc21	n	32.7	n	n	61.3	50.1
CSc1ccc(/C=C/C(=O)OCC(=O)NC2CCCC2)cc1	x	61.3	41.1	x	+	+
Cc1ccccc1NC(=O)NC1(C(=O)NCc2ccco2)CCCCC1	n	n	n	n	x	x
COc1cc(OC)cc(C(=O)Nc2ccc(S(=O)(=O)N3CCOCC3)cc2)c1	n	n	n	n	x	x
O=C(Nc1cccc(C(=O)O)c1)/C(=C\c1ccccc1)NC(=O)c1ccccc1	n	n	n	n	x	x
COc1ccc(NC2CCCN(C(=O)C3(C)CCCCC3)C2)cc1OC (stereo unspecified)	n	n	n	n	x	x
